The campaign covered roughly 1,300 compounds. About 1,000 (77%) were called active. About 7% were inconclusive and are not listed. So high a share suggests a set chosen from earlier hits. This is one part of the list. A number with no mark means an inactive call. Calls follow the shape of the dose curve; as a rule, active = well fitted inhibition curve with a large enough effect; inconclusive = small, poorly fitted or top-dose-only effect; inactive = no such curve, though single readings can be large or run the other way.
Assay: qHTS of small molecules that selectively kill Giardia lamblia: Hit Validation.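 Also: viability measured as ATP content by luminescence so killing lowers signal; trophozoites exposed to compounds for 48 h anaerobically at 37 °C; nearly all actives have a fitted effect of over 65% in size.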
Settings: Giardia lamblia trophozoite viability, dose-response; series mostly up to 38.3 µM; activity change, negative = killing: at the top concentration
Method in brief: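 Killing of trophozoites was scored by loss of ATP luminescence after a 48 hrs anaerobic exposure to compounds at 37 deg C, using 100 cells per well.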
% is scaled to controls: 0 for no effect and ±100 for the full control effect; potency is read from the fitted curve at half-maximal effect.

| SMILES | activity change, negative = killing [%] | Potency |
| --- | --- | --- |
| CC(OC(=O)c1ccc([N+](=O)[O-])s1)C(=O)NC1CCCCC1C (stereo not given) |  | 3650 nM (active) |
| COc1cccc(CNCc2cccc(Br)c2)c1OC | 7.37 |  |
| CC(NC(=O)C12CC3CC(CC(C3)C1)C2)C(=O)NN=Cc1ccc([N+](=O)[O-])o1 (stereo not given) |  | 1830 nM (active) |
| CC1(C)Oc2ccc3ccc(=O)oc3c2C(/C=N/O)C1=O (stereo not given) | 5.31 |  |
| Cc1ccc(C(=O)Nc2ccc3c(c2)OCCO3)o1 |  | 7290 nM (active) |
| O=C(Nc1ccccc1)Nc1ncc([N+](=O)[O-])s1 |  | 4100 nM (active) |
| O=C(N/N=C/c1ccc([N+](=O)[O-])o1)C1CC1 |  | 1160 nM (active) |
| Cc1[nH]n(S(=O)(=O)c2ccccc2)c(=O)c1N=Nc1cccc(Cl)c1 |  | 4600 nM (active) |
| O=C(CN1C(=O)c2ccccc2S1(=O)=O)c1ccc2c(c1)OCCCO2 |  | 1030 nM (active) |
| COc1ccc(CNC(=O)CN2C(=O)COc3ccc(S(=O)(=O)N4CCCCC4)cc32)cc1 | -19.2 |  |
| Cc1ccc(-c2ccc(/C=N/N3C(=O)C4C5C=CC(CC5)C4C3=O)o2)c([N+](=O)[O-])c1 (stereo not given) | -17.9 |  |
| CC(=O)c1c(COC(=O)c2ccc(F)cc2)nc2ccccc2[n+]1[O-] |  | 6500 nM (active) |
| COc1ccc(-c2nc(NCCCN(C)C)c3ccccc3n2)cc1 |  | 818 nM (active) |
| Cc1ccccc1C(=O)Nc1ccc2c(c1)OCCO2 |  | 3650 nM (active) |
| COc1cc(CNc2nnnn2C)cc(OC)c1OC | 7.64 |  |
| Cc1cc(Nc2ccccc2)c2c([N+](=O)[O-])cc(C)c(C)c2n1 |  | 259 nM (active) |
| Cc1ccc(OCC(=O)N(C)CC(=O)Nc2ccc(Cl)c(C(F)(F)F)c2)c([N+](=O)[O-])n1 |  | 5790 nM (active) |
| COc1ccc(NC(=O)CCCn2nc(C)c3c(C)n(-c4ccccc4)nc3c2=O)cc1OC | 1.17 |  |
| CCn1c(=NC(=O)c2cccc(N3C(=O)CCC3=O)c2)sc2c(OC)ccc(OC)c21 |  | 2310 nM (active) |
| C#CCOCCOCCOCCNc1nc(N2CCN(C(=O)[C@H](CCC(=O)O)n3cc([C@@H](N)CC(N)=O)nn3)CC2)nc(N2CCN(C(=O)[C@H](CCC(=O)O)n3cc([C@@H](N)CC(N)=O)nn3)CC2)n1 | -18.6 |  |
| O=C(NC(=S)Nc1ccc(CN2CCOCC2)cc1)c1ccc([N+](=O)[O-])cc1Cl |  | 4100 nM (active) |
| COc1cc2nc(N3CCN(C)CC3)nc(NC(C)C)c2cc1OC |  | 918 nM (active) |
| COc1ccc(NC(=O)c2ccco2)c(NC(=O)c2ccc([N+](=O)[O-])cc2)c1 |  | 4100 nM (active) |
| Cc1ccccc1OCC(=O)N/N=C/c1ccc([N+](=O)[O-])o1 |  | 516 nM (active) |

| SMILES | activity change, negative = killing [%] | Potency |
| --- | --- | --- |
| COc1ccc(N(CC(=O)N/N=C/c2cccc(OC)c2OC)S(=O)(=O)c2ccccc2)cc1 | -8.54 |  |
| Cc1c[nH]c(=O)c([N+](=O)[O-])c1 |  | 8180 nM (active) |
| COc1ccc(C(=O)Nc2ccc3[nH]ccc3c2)cc1 |  | 410 nM (active) |
| O=C(COc1ccccc1)N=C1SC2CS(=O)(=O)CC2N1c1ccccc1F (stereo not given) | -32 |  |
| CCc1nn2c(=O)c(S(=O)(=O)Nc3ccc(Cl)cc3)c(C)nc2s1 | -12.1 |  |
| C[C@@H]1CN([C@H](C)CO)C(=O)c2cc(NC(=O)Nc3ccc4c(c3)OCO4)ccc2O[C@H]1CN(C)Cc1ccncc1 | -43.5 |  |
| Cc1ccc(NC(C)C(=O)N/N=C/c2ccc([N+](=O)[O-])s2)cc1 (stereo not given) |  | 2900 nM (active) |
| O=C(Cc1ccc(Cl)cc1)Nc1ncc([N+](=O)[O-])s1 |  | 818 nM (active) |
| COc1ccc(NS(=O)(=O)c2ccc(C)cc2)c([N+](=O)[O-])c1 |  | 1830 nM (active) |
| CC(=O)CSc1ccc(-c2nc3cc(C)c(C)cc3[nH]2)cn1 |  | 2050 nM (active) |
| N#Cc1ccccc1S(=O)(=O)N1CCN(C(=O)c2cn(-c3ccccc3)nc2-c2cccnc2)CC1 |  | 6500 nM (active) |
| CC(=O)c1ccc(NC(=O)c2ccc([N+](=O)[O-])o2)cc1 |  | 818 nM (active) |
| Cc1cc2nc(-c3ccc[nH]c3=O)[nH]c2cc1C |  | 729 nM (active) |
| O=C(Nc1ccc(OCC(=O)N2CCOCC2)cc1)c1ccccc1F |  | 7290 nM (active) |
| CC(=O)c1ccc(NC(=O)CSc2ccsc2[N+](=O)[O-])cc1 |  | 918 nM (active) |
| Cc1nn2c3cc(N4CCOCC4)ccc3nc2c2ccccc12 |  | 1030 nM (active) |
| CNc1nnc(-c2ccc(N(C)C)cc2)s1 |  | 3260 nM (active) |
| COc1ccccc1NC(=O)COc1cccnc1[N+](=O)[O-] |  | 6500 nM (active) |
| O=C(COC(=O)c1cc(Cl)ccc1O)NC(=O)NCc1ccccc1 | 1.53 |  |
| CC1CC(C)C(=NNC(N)=O)C(C(O)CC2CCC(=O)NC2=O)C1 (stereo not given) |  | 163 nM (active) |
| O=c1c2c([N+](=O)[O-])cc([N+](=O)[O-])cc2nc2ccccn12 |  | 2590 nM (active) |
| CC(=O)Nc1ccc(/C=C/c2noc(-c3ccccc3O)n2)cc1 | -11.3 |  |
| Cc1cccc(C)c1OCC(=O)N(Cc1cccs1)C1CCS(=O)(=O)C1 (stereo not given) | -6.92 |  |
| O=C1CCCN1CCCN=c1c([N+](=O)[O-])nn(-c2ccc(Cl)cc2)n1O |  | 3650 nM (active) |

| SMILES | activity change, negative = killing [%] | Potency |
| --- | --- | --- |
| COc1ccc2oc(=Nc3ccccc3)c(-c3nc4ccccc4[nH]3)cc2c1 |  | 4100 nM (active) |
| CCN(CC)S(=O)(=O)c1ccc(N2CCCC2)c(NC(=O)c2ccc([N+](=O)[O-])o2)c1 |  | 1450 nM (active) |
| Oc1cccc(-c2nnc(-c3cccc(O)c3)nn2)c1 |  | 1160 nM (active) |
| Cn1nc(N)c2c(-c3ccccc3)c(C#N)c(N)nc21 |  | 4600 nM (active) |
| CCc1nc2cc([N+](=O)[O-])c([N+](=O)[O-])cc2[nH]1 |  | 6500 nM (active) |
| c1ccc(CCNc2ncnc3nc[nH]c23)cc1 | -21 |  |
| O=C(CSc1ccc(Cl)cc1)N/N=C/c1ccc([N+](=O)[O-])o1 |  | 818 nM (active) |
| CN(C)C(=O)CCc1ccc2c3c([nH]c2c1)[C@]1(CCC2CCCC2)[C@@H](C(=O)N2CCOCC2)C[C@H](CC(=O)NCCN2CCOCC2)C(=O)N1CC3 | -13.7 |  |
| Cn1nc([N+](=O)[O-])nc1Sc1cccc2cccnc12 |  | 7290 nM (active) |
| CN=C1C=C/C(=N/N=c2\ccn(O)cc2C)C=C1C |  | 1450 nM (active) |
| O=C(COC(=O)c1ccc(Br)o1)Nc1ncc([N+](=O)[O-])s1 |  | 2310 nM (active) |
| O=C(N/N=C/c1ccc([N+](=O)[O-])o1)c1cn(-c2ccccc2)nc1-c1ccc(Cl)cc1 |  | 1030 nM (active) |
| S=c1[nH]nc2ccccn12 | -16.5 |  |
| O=[N+]([O-])c1ccc(/C=N/n2c(CO)nc3ccccc32)s1 |  | 650 nM (active) |
| O=C(NC1CCCCC1)c1ccc([N+](=O)[O-])o1 |  | 1630 nM (active) |
| COc1cc(NC(=O)c2ccc([N+](=O)[O-])o2)ccc1NC(=O)c1ccco1 |  | 579 nM (active) |
| O=[N+]([O-])c1ccc(N=NN(CCO)CCO)cc1 |  | 3260 nM (active) |
| CC(=O)NC(Cc1ccccc1)C(=O)NC1CCN(c2ncccc2[N+](=O)[O-])CC1 (stereo not given) |  | 1630 nM (active) |
| CC(=O)Nc1ccc(NC(=O)c2c([N+](=O)[O-])cnn2C)cc1 |  | 1300 nM (active) |
| O=c1c([N+](=O)[O-])cccn1Cc1cccc(Br)c1 |  | 2050 nM (active) |
| Fc1cc2[nH]cnc2cc1Cl | -8.27 |  |
| CC(CSc1nnnn1-c1ccccc1)Cn1c(N2CCCC2)nc2c1c(=O)[nH]c(=O)n2C (stereo not given) |  | 183 nM (active) |
| Cc1c(C(=O)c2ccc(Cl)cc2[N+](=O)[O-])c2ccccn2c1CCC#N |  | 410 nM (active) |
| O=C(CCS(=O)(=O)c1ccccc1)Nc1ncc([N+](=O)[O-])s1 |  | 1160 nM (active) |

| SMILES | activity change, negative = killing [%] | Potency |
| --- | --- | --- |
| CC(=O)Nc1ccc(S(=O)(=O)NCCC(=O)N2CCN(c3ccccc3Cl)CC2)cc1 | -25.3 |  |
| C/C(=N/NC(=O)C(O)(c1ccccc1)c1ccccc1)c1ccc([N+](=O)[O-])o1 |  | 365 nM (active) |
| O=C(NCc1nnnn1-c1ccc(F)cc1)c1ccc([N+](=O)[O-])o1 |  | 1450 nM (active) |
| CCCC(=O)N1CCN(c2ccc(NC(=O)c3ccc([N+](=O)[O-])o3)cc2)CC1 |  | 729 nM (active) |
| C(=C\c1nc2ccccc2s1)/c1ccc2c(c1)OCO2 |  | 2310 nM (active) |
| Cc1nc(C)c(C(=O)Nc2ncc([N+](=O)[O-])s2)o1 |  | 1160 nM (active) |
| COc1ccc(OC)c2c(C)c(C)[nH]c12 | 1.8 |  |
| N/C(=N\N=Cc1ccc2c(c1)OCO2)NN=Cc1ccc2c(c1)OCO2 |  | 4100 nM (active) |
| c1csc(-c2ccc(N3CCOCC3)nn2)c1 |  | 3650 nM (active) |
| NC(=S)N/N=C1\c2ccccc2-c2c(C(=O)O)cccc21 | -2.7 |  |
| O=C(N/N=C/c1ccc([N+](=O)[O-])o1)c1cn(-c2ccccc2)nc1-c1ccc(F)cc1 |  | 516 nM (active) |
| CCS(=O)(=O)CCn1c([N+](=O)[O-])cnc1C |  | 918 nM (active) |
| COc1cc(C(=O)/C=C/c2cccnc2)c([N+](=O)[O-])cc1OC |  | 4600 nM (active) |
| CC(=O)c1cccc(NC(=O)c2ccc([N+](=O)[O-])o2)c1 |  | 1160 nM (active) |
| O=C1c2cc([N+](=O)[O-])cc3cc([N+](=O)[O-])cc(c23)C(=O)N1c1ccccn1 |  | 1830 nM (active) |
| O=C(NCc1ccco1)NC(=O)c1csc([N+](=O)[O-])c1 |  | 1630 nM (active) |
| Cc1c(Br)c([N+](=O)[O-])nn1C(C)C(=O)Nc1ccc2c(c1)OCO2 (stereo not given) |  | 1160 nM (active) |
| COc1cc2nc(N3CCN(C)CC3)nc(NC3CC3)c2cc1OC |  | 365 nM (active) |
| O=C(Nc1cccc(NC(=O)c2ccccc2Cl)c1)c1ccc([N+](=O)[O-])o1 |  | 410 nM (active) |
| O=C(COc1cccnc1[N+](=O)[O-])Nc1ccc(Cl)cc1F |  | 1830 nM (active) |
| Cc1ccc(SCCNC(=O)c2ccccc2F)cc1 | -19.2 |  |
| O=C(COc1cccnc1[N+](=O)[O-])Nc1ncc(Cl)cc1Cl |  | 4600 nM (active) |
| Cc1oc2cc([N+](=O)[O-])c(O)c([N+](=O)[O-])c2c1C(=O)c1ccc(Br)cc1 |  | 2310 nM (active) |
